In the library only some 1.4% were active in any assay of this set; here they are far more common.
V-ATPase pHluor: yeast V-ATPase proton transport regulation by pHLuorin | response, % at 10 µM | 350,000 tested, 0.37% active | S. cerevisiae, pHLuorin cytosolic pH fluorescence; in the data active means response mostly above about 7.3%, no sharp cut-off; inactive means mostly below about 5.4%; further: actives read high
TNF death inh: inhibitors of TNF-alpha induced necroptosis in Jurkat FADD-/- cells | AID 463075 | 220,000 tested, 0.068% active | Jurkat FADD-/- TNF necroptosis rescue, ATP luminescence, 24 h; 0 = TNF only, 100 = no-TNF cells | activation (protection from cell death), % at 10 µM;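 active means activation, meaning protection from cell death, of at least 50% relative to plate controls; inactive means activation below 50%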;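 further: necroptosis triggered by 40 ng/mL TNF-alpha added together with compound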
zVAD death inh: L929 zVAD cell death inhibition; L929 zVAD necroptosis rescue, ATP luminescence, 24 h; with zVAD 60 µM; viability rescue, % at 10 µM; 220,000 tested, 0.38% active;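 active means activation, scaled between plate controls, above about 75%, limit read from the data; inactive means activation under that limit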;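 further: 0% = zVAD with DMSO and 100% = DMSO alone without zVAD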
Wee1 degr inh: blocks degradation of human Wee1 kinase | HeLa Luc-Wee1K328M stability, luciferase luminescence; 100% = proteasome inhibitor MG132 effect | reporter increase, % at 5 µM | 220,000 tested, 1.2% active | AID 1321;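 active means activation above the mean of all tested compounds plus 3 SD, set per screening run, cut at about 8.8% in these data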;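 further: cells exposed to compound for 20 h before luminescence read; 0% = DMSO alone and 100% = MG132 at 30 µM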
Target sequence (P30291 whole entry K328M): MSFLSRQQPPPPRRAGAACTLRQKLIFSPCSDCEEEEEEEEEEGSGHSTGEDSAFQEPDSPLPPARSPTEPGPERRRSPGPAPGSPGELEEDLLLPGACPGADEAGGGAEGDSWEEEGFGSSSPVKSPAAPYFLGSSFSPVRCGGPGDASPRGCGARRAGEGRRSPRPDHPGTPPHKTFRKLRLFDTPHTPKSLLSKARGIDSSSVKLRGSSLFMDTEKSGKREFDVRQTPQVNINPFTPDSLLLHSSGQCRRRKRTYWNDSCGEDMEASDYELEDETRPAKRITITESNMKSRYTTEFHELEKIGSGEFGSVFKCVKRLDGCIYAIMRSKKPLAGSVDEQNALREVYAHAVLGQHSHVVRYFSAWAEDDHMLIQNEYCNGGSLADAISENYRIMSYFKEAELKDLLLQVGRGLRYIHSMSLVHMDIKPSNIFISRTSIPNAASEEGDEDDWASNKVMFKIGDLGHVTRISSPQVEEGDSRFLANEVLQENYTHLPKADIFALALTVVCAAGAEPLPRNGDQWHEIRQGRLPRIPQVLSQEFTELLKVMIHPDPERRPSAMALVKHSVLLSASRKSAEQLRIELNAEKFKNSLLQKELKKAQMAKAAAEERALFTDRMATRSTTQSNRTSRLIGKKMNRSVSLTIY
HSV augment: increases HSV replication in cells; 220,000 tested, 0.005% active; maximum fold increase; AID 1956; HSV replication augmentation in cells, fold increase; in the data active means maximum fold increase above about 1.5; tested in PC3 cells
Wee1 degr conf: human Wee1 degradation inhibition, confirmation; shares compounds with Wee1 degr inh; HeLa Luc-Wee1K328M degradation, luminescence; vehicle 0%, proteasome-blocked wells 100%; activation, % at 5 µM; 1,100 tested, 4% active; in the data active means activation above about 8.9%
* hit, by the source's call; i = inactive; x = not tested or not shown.

SMILES	V-ATPase pHluor	TNF death inh	zVAD death inh	Wee1 degr inh	HSV augment	Wee1 degr conf
Cc1cc2c(cc1C)C(c1ccccc1Br)CC(=O)N2 (stereo not drawn)	2	-2	2	15*	i	0
CC1CCCC(C)N1C(=O)COC(=O)C1CCN(S(=O)(=O)c2c(Cl)cccc2Cl)CC1 (stereo not drawn)	8	x	x	x	x	x
O=c1[nH]c(C(F)(F)C(F)(F)C(F)(F)F)no1	-4	x	x	x	x	x
Nc1[nH]c(N=NC(=O)c2ccccc2O)c2ccccc12	-3	-1	1	14*	x	2
Cc1ccc(S(=O)(=O)C2(C(=O)Nc3ccc(Br)cc3)CC2)cc1	3	2	0	14*	i	2
Cc1ccc(/C=N/NC(=O)c2ccncc2)o1	-1	1	0	13*	i	3
CCOCC(=O)Nc1nc(C)cc(C)n1	1	0	1	11*	i	1
CCOc1ccccc1NC(C)C(=O)NC(=O)NC1CCCCC1 (stereo not drawn)	3	x	x	x	x	x
CC(=O)Nc1cccc(NC(=O)Nc2ccc(C)c(Cl)c2)c1	1	3	2	1	i	x
COc1ccc(-c2nc(CCl)cs2)cc1	-3	-9	0	12*	x	3
Cc1cc(OCc2nnc(SC(C)C(=O)O)n2Cc2ccccc2)ccc1Cl (stereo not drawn)	-3	0	13	18*	i	-1
CC(=O)NS(=O)(=O)c1ccc(NC(=O)CSc2ccc(Cl)cc2)cc1	x	0	6	13*	i	1
O=C(Nc1ccc(O)cc1)/C(=C/c1ccco1)NC(=O)c1ccccc1	-4	1	0	12*	i	2
Cc1ccc(CN2C(=O)CCC2C(=O)NCCCN2CCOCC2)cc1 (stereo not drawn)	3	0	2	1	i	x
Cn1c(SC/C=C/c2ccccc2)nnc1-c1ccco1	6	0	0	12*	i	0
O=C(CCCN1C(=O)c2ccccc2C1=O)NCCc1ccc(OC(F)F)cc1	1	x	x	x	x	x
Cc1ccc(NC(=O)c2ccco2)nc1	6	x	x	x	x	x
O=C(CN1C(=O)NC(Cc2c[nH]c3ccccc23)C1=O)NCCc1ccc(F)cc1 (stereo not drawn)	-5	x	x	x	x	x
N#CCCCN1C(=O)C(O)(CC(=O)c2ccc3c(c2)OCCO3)c2ccccc21 (stereo not drawn)	-1	-1	-1	4	i	x
O=C(C[n+]1cn(C(F)F)c2ccccc21)c1ccc(OC(F)F)cc1	-1	-1	5	15*	i	-1
Cc1cccc(NC(=O)CCc2ccccc2)c1C	-2	x	x	x	x	x
CCSc1nnc(NC(=O)c2cc(C)nc3ccccc23)s1	2	-1	1	11*	i	2
O=C(COC(=O)c1c[nH]c2ccccc12)Nc1ccc([N+](=O)[O-])cc1	0	x	x	x	x	x
Cn1c(=N)n(CC(=O)c2ccc(Br)s2)c2ccccc21	-4	-4	0	6	x	x
COc1cc(OC)c(NC(=O)CNC(=O)Cn2ccc3ccccc3c2=O)cc1Cl	-3	x	x	x	x	x
SMILES	V-ATPase pHluor	TNF death inh	zVAD death inh	Wee1 degr inh	HSV augment	Wee1 degr conf
CC1(C)Oc2ccc(NC(=O)c3ccco3)cc2O1	-6	-2	0	13*	i	-1
COc1cccc(/C=N/Nc2ccc(S(=O)(=O)O)cc2)c1O	1	-4	0	18*	i	5
COC(=O)c1ccccc1N=Nc1c(N)[nH][nH]c1=O	3	-4	1	18*	i	1
O=C(Cc1cccs1)NCCSc1c(-c2ccc(Cl)cc2)[nH]c2ccccc12	0	5	x	13*	x	2
Cc1cccc(NC(=O)c2ccc(NCC3CCCO3)c([N+](=O)[O-])c2)n1 (stereo not drawn)	4	-1	2	11*	i	5
Cc1cc(C)n(CC(O)COc2ccc(Cl)cc2Cl)n1 (stereo not drawn)	2	x	x	x	x	x
Cc1cc(C)cc(NC(=O)c2ccc(CSc3nnnn3C)cc2)c1	2	9	1	3	i	x
CN(C)S(=O)(=O)c1cccc(NC(=O)c2ccccc2SCC(=O)N2CCCC2)c1	1	x	x	x	x	x
O=C(NCCCn1ccnc1)c1cc2ccccc2oc1=O	7	2	0	13*	i	2
Cc1ccc2nc(NCc3ccccc3)[nH]c2c1	1	-9	0	17*	i	29*
O=C(CCC(=O)OCc1ccc(Br)cc1)Nc1ccccc1	3	0	0	-2	i	x
CC1C2NC(=O)N(Cc3ccccc3)C1(C)Oc1ccccc12 (stereo not drawn)	-2	1	0	1	i	x
CCOC(=O)N1CCN(c2ccccc2O)CC1	-2	-1	0	1	i	x
Cc1c(C(=O)N2CCc3ccccc32)oc2ccccc12	3	-2	0	11*	i	0
CN(Cc1c(F)cccc1Cl)C(=O)C1CC(=O)N(CCc2ccccc2)C1 (stereo not drawn)	-3	1	0	12*	i	2
COC(=O)C1=C(N)Oc2cc(C)n(Cc3ccncc3)c(=O)c2C1c1cccnc1 (stereo not drawn)	1	-1	0	14*	i	0
O=C(CSCC(=O)OCC(=O)N1CCN(C(=O)c2ccco2)CC1)Nc1ccc(Cl)cc1	0	x	x	x	x	x
COc1cccc(-c2nnc(-c3ccco3)o2)c1	-2	0	0	11*	i	4
S=C(NCc1ccco1)Nc1cc(-c2ccccc2)[nH]n1	1	1	10	2	i	x
Cn1sccc1=O	7	x	x	x	x	x
Cc1csc(NC(=O)c2ccco2)c1C(=O)c1ccccc1	5	0	1	12*	i	1
COc1cccc(CNC(=O)c2cccc(NC3=NC4CS(=O)(=O)CC4S3)c2)c1 (stereo not drawn)	6	x	x	x	x	x
Cc1cccc(OCC(=O)O/N=C(\N)c2ccccn2)c1C	-5	-1	0	11*	i	4

Assay outcomes from PubChem BioAssay.
